Source: the supplement of paper PMC9135407
Values joined by “and” are separate entries in the source; they are usually repeats but may differ in a detail not shown here. Equal values may be shown once. Where a name gives a salt, the structure may show the parent alone. Screen size: about 5,800 compounds; about 620 (11%) showed activity. Many of the other results were omitted from the sample, so actives are more common in it than they were. Values without a mark were called inactive.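 The calls were made as follows: active = score above a cut-off or among the top three wells of a plate; in these data no inactive exceeds 0.85.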

Test system: primary human hepatic stellate cells (donor 1)
Assay: scaled lipid accumulation score (0 = DMSO-like, 1 = nortriptyline-like); higher = stronger HSC inactivation (lipid re-accumulation), active = hit call of the paper
Conditions: 48 h
Method: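 Primary lipid accumulation screen in primary human hepatic stellate cell myofibroblasts (donor 1, passage 8) in 384-well plates. 100 nL of library compound was pin-transferred into 30 µL medium in duplicate, and cells were treated for 48 h. The 'Scaled' score combines distance from plate baseline, toxicity and reproducibility penalties, and is normalised to nortriptyline (positive) and DMSO (negative) controls on each plate. A hit is defined as scaled >0.85 or among the top 3 wells per plate.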

[1] = library stock concentration: 3.33 mM
[2] = library stock concentration: 10 mM
[3] = library stock concentration: 80 uM
[4] = library stock concentration: 400 uM
[5] = library stock concentration: 2 mM
[6] = library stock concentration: 1 mM

Question: What does the source list for `O=C(NC1CCOCC1)c1ccc(-c2cc(-c3c[nH]nc3-c3ccccn3)ccn2)cc1`?
Answer: scaled lipid accumulation score [1]: ≤ 0; scaled lipid accumulation score [2]: ≤ 0

Question: For `O=C(Nc1c[nH]nc1-c1nc2ccc(CN3CCOCC3)cc2[nH]1)NC1CC1` [listing 1 of 2 here], which “scaled lipid accumulation score” value [3] is on record?
Answer: 0.613

Question: And the “scaled lipid accumulation score” value [4]?
Answer: 0.259

Question: What about the “scaled lipid accumulation score” value [5] of the same compound?
Answer: 0.562 and 0.591

Question: And the “scaled lipid accumulation score” value [1]?
Answer: 0.59

Question: What about the “scaled lipid accumulation score” value [2] of the same compound?
Answer: 0.791 and 0.755 and 0.681

Question: Which “scaled lipid accumulation score” value [4] does the source give for `O=C(Nc1c[nH]nc1-c1nc2ccc(CN3CCOCC3)cc2[nH]1)NC1CC1` [listing 2 of 2 here] here?
Answer: 0.877 (active)

Question: For `CCCCC[C@H](O)/C=C/[C@H]1[C@@H]2CO[C@@H](C2)[C@@H]1C/C=C\CCCC(=O)O`, which “scaled lipid accumulation score” value [6] is on record?
Answer: ≤ 0

Question: How did the “scaled lipid accumulation score” value [6] turn out when `O=P(O)(O)O[C@@H]1[C@H](O)[C@H](O)[C@@H](OP(=O)(O)O)[C@H](OP(=O)(O)O)[C@H]1O` [D-myo-Inositol-1,4,5-triphosphate (sodium salt)] was run?
Answer: 0.018

Question: What does the source list for `CN(C)CCCOc1nn(Cc2ccccc2)c2ccccc12` [Benzydamine hydrochloride]?
Answer: scaled lipid accumulation score: 0.652; scaled lipid accumulation score (library stock concentration: 5.8 mM): 0.429

Question: Which “scaled lipid accumulation score” value [1] does the source give for `CC(C)(OCc1nn(Cc2ccccc2)c2ccccc12)C(=O)O` [Bindarit] here?
Answer: ≤ 0

Question: What about the “scaled lipid accumulation score” value [2] of the same compound?
Answer: ≤ 0

Question: `CN(C)CCCOc1nn(Cc2ccccc2)c2ccccc12.Cl` [Benzydamine HCl] was tested. Which “scaled lipid accumulation score” value [2] did it give?
Answer: 1.08 (active)

Question: How did the “scaled lipid accumulation score” value [1] turn out when `CN(C)CCCOc1nn(Cc2ccccc2)c2ccccc12` [Benzydamine HCl] was run?
Answer: 0.13

Question: `COc1cc2c(cc1Cc1cccc(Cl)c1F)c(=O)c(C(=O)O)cn2[C@H](CO)C(C)C` [Elvitegravir (GS-9137, JTK-303)] was tested. Which “scaled lipid accumulation score” value [1] did it give?
Answer: ≤ 0

Question: What about the “scaled lipid accumulation score” value [2] of the same compound?
Answer: ≤ 0

Question: For `O=C(O)CCCCCCC1C(=O)N(Cc2ccccc2)C(=O)N1NCC(O)C1CCCCC1` (configuration not stated), which “scaled lipid accumulation score” value [6] is on record?
Answer: ≤ 0

Question: With `CCCn1cc(-c2ccnc(NC3CCN(Cc4cccnc4)CC3)n2)c(C)n1` as the compound, how does the “scaled lipid accumulation score” value [2] read?
Answer: 0.91 (active)

Question: `COC(=O)C[C@](O)(CCCC(C)(C)O)C(=O)O[C@@H]1C(OC)=C[C@]23CCCN2CCc2cc4c(cc2[C@H]13)OCO4` [Homoharringtonine] was tested. Which “scaled lipid accumulation score” value [2] did it give?
Answer: 1.27 (active)

Question: For `O=C1O/C(=C/Br)CCC1c1cccc2ccccc12` (configuration not stated) [Bromoenol lactone], which “scaled lipid accumulation score” value [6] is on record?
Answer: ≤ 0

Question: What does the source list for `O=c1[nH]c(C2CCCN2)nc2c1oc1ccc(Cl)cc12` (configuration not stated)?
Answer: scaled lipid accumulation score [3]: ≤ 0; scaled lipid accumulation score [4]: 0.055; scaled lipid accumulation score [5]: ≤ 0; scaled lipid accumulation score [2]: ≤ 0

Question: How did the “scaled lipid accumulation score” value [6] turn out when `O=C(O)CCC/C=C\C[C@@H]1[C@@H](/C=C/[C@@H](O)C2CCCCC2)[C@H](O)C[C@@H]1O` [15-cyclohexyl pentanor Prostaglandin F2.alpha.] was run?
Answer: ≤ 0
